Pf growth 96h: P. falciparum growth inhibition at 96 hours; P. falciparum luciferase reporter growth, 96 h; Potency, µM (highest dose often 28.7 µM), for the others: at the highest dose activity change, negative = inhibition, usual class: inhibitors; 320,000 compounds, 6.9% hits; also: potency is read from the fitted curve at half-maximal effect
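Two-generation exposure (96 h) targets delayed-death phenotype. Reporter parasites carrying integrated firefly luciferase, in red cells at 2% hematocrit and 0.05% parasitemia final, kept at 37 C, 5% CO2; luminescence loss indicates inhibition.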
Pf growth 48h: P. falciparum growth inhibition at 48 hours (one generation). P. falciparum luciferase growth in erythrocytes, 48 h. Potency, µM (titrated, usually from 28.7 µM), for inactives: at the top dose activity change, negative = inhibition, usual class: inhibitors. 310,000 compounds, 5.9% hits; also: potency is read from the fitted curve at half-maximal effect
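Luminescence readout; reporter = integrated firefly luciferase in P. falciparum. RBC culture at 2% hematocrit, 0.1% parasitemia final, 37 C/5% CO2; decreased signal taken as growth inhibition.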
HCV inhibitor: inhibitors of hepatitis C virus infection. Huh7.5.1 HCVcc-Cre infection, luciferase reporter, 44 h. AID 651820. Potency, µM (highest dose often 41.8 µM), inactives show top-dose activity change, negative = inhibition, usual class: inhibitors. 340,000 compounds, 3.4% hits; also: potency is read from the fitted curve at half-maximal effect
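Reporter virus HCVcc-Cre (~0.5 moi) infects cells exposed to compound; seeding density 1,000 cells/well with 4 h settling beforehand. Luminescence, 15 sec read, taken 44 h post-infection following a 15 min RT substrate incubation.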
HCMV antiviral: blocks human cytomegalovirus replication; activity change, negative = inhibition, % at 57.5 µM; 410,000 compounds, 4.5% hits; HFF cells, HCMV-luciferase reporter, 72 h; active compounds read low; in the data active = activity change below about -60%; inconclusive = no clear call, values can overlap the other calls; inactive = above about -39%
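Inhibition of viral replication was scored as loss of reporter luminescence in HFFs infected with HCMV-luciferase (MOI 1 PFU/cell) for 72 h; compounds tested at 2 doses, normalized to buffer and Salinomycin controls.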
* hit, by the source's call; ? = inconclusive; . = no result given; [ ] = dose if it differs, or a comment. An excerpt weighted towards active compounds, which were near 13% of everything screened. Unless noted, calls follow the shape of the dose curve; as a rule, active = well fitted inhibition curve with a large enough effect; inconclusive = small, poorly fitted or top-dose-only effect, or another doubt; inactive = no such curve, though single readings can be large or run the other way. % is scaled to controls: 0 for no effect and ±100 for the full control effect.

SMILES | Pf growth 96h | Pf growth 48h | HCV inhibitor | HCMV antiviral
Cn1c(SCc2nc3ccccc3[nH]2)nnc1-c1cccnc1 | 1.9µM* | 8% | 16% | 25
Cc1cccc(CN2CCc3c([nH]c4ccccc34)C2CC(C)C)n1 (stereo unspecified) | 10µM* | 9.3µM* | ? | 66
Cc1ccc(C(=O)c2cn(Cc3ccc(Cl)cc3)c3nc(C)ccc3c2=O)cc1 | 12µM* | ? | . | -39
COC(=O)CCC[N+](C)(C)C | 11µM* | ? | . | .
O=C(O)c1ccccc1-c1c2cc(Br)c(=O)cc-2oc2[c]([Hg])c(O)c(Br)cc12 | 6.4µM* | ? | . | .
CC(C)CN(C(=O)CN1CC=C(c2ccccc2)CC1)c1c(N)n(CC(C)C)c(=O)[nH]c1=O | ? | ? | 3.5µM* | -39
O=C(Cn1c(=O)n(-c2ccccc2)c(=O)c2sc3ccccc3c21)NC1CCCC1 | . | . | . | -23
Cc1ccc(NC(=O)CSc2nc3ccc(NC(=O)CCc4ccccc4)cc3s2)cc1 | . | . | . | 3
CCOc1ccc2c(c1)c(=O)c(S(=O)(=O)c1ccc(CC)cc1)cn2Cc1cccc(Cl)c1 | . | . | . | -17
CC1=NN(c2ccccc2)C(=O)C1N=Nc1ccc(C)cc1 (stereo unspecified) | 10µM* | 24% | . | .
COc1ccc(-n2c(SC)nc3ccccc3c2=O)cc1 | ? | 0% | -27% | -24
O=[N+]([O-])c1ccc(S(=O)(=O)N2CCN(c3ccnc4cc(Cl)ccc34)CC2)cc1 | 2.6µM* | 5.2µM* | 0% | -24
C=CCNC(=O)/C(=C/c1ccccc1OCC)NC(=O)c1ccccc1 | ? | 4% | -10% | 44
CC(C)Oc1ccc(CNC(=O)c2ccccc2NC(=O)c2nsc3ccccc23)cc1 | . | . | . | 0
COc1ccc(Nc2oc(COc3ccc(OC)cc3)nc2C#N)cc1 | 25% | ? | ? | -70*
COCCNC(=S)N(CCc1c(C)[nH]c2ccc(C)cc12)Cc1cc(OC)c(OC)c(OC)c1 | 9.3µM* | ? | ? | -22
COC(=O)C1CCN(C(=O)c2cc3c(=O)n4cccc(C)c4nc3n2Cc2ccccc2)CC1 | 4.1µM* | 5.9µM* | -4% | 5
Oc1ccccc1/C=N/NC(=S)NC1CC2CC1C1C=CCC21 (stereo unspecified) | 1.9µM* | 3.3µM* | ? | -20
CC(=O)Nc1ccc(S(=O)(=O)NC2(C(F)(F)F)C(=O)Nc3c2c(=O)[nH]c(=O)n3-c2ccc(C)cc2)cc1 (stereo unspecified) | . | . | . | 2
O=c1c2cc3c(nc2ncn1Cc1ccccc1F)CCCC3 | . | . | . | -31
CCOC(=O)C1CCCN(C(=O)c2cccc(S(=O)(=O)N(C)c3ccc(C)cc3)c2)C1 (stereo unspecified) | ? | 13µM* | ? | -2
Cc1cc(C)n(-c2ccc(NC(=O)C3CCN(Cc4ccc(C)o4)CC3)cc2)n1 | 15µM* | 13µM* | -23% | -10
C/C(=N\Nc1nc(N2CCCCC2)nc(N2CCOCC2)n1)c1ccccc1O | -2% | 12µM* | ? | ?
Cc1cc(C)n(CCc2nc3c4ccccc4nc(SCc4ccc(Cl)cc4)n3n2)n1 | . | . | . | 0
Cc1cc(C)c2nc(NNC(=O)c3ccc(S(=O)(=O)N4CC(C)CC(C)C4)cc3)sc2c1 (stereo unspecified) | 1.9µM* | 2.6µM* | 7.1µM* | -98*
SMILES | Pf growth 96h | Pf growth 48h | HCV inhibitor | HCMV antiviral
CCCn1c(CCC(=O)Nc2ccc(OCC)cc2)nc2cccnc21 | . | . | . | -9
CCCCCCCCN1C(=O)[C@@H](CC(=O)NCc2ccc(OC)c(OC)c2)C[C@@]2(C(=O)OC)C1=C[C@H](C(C)(C)C)O[C@@H]2C | . | . | . | 120
Cc1cccc(OCC(=O)Nc2ccc(Cl)c(-c3nc4ncccc4o3)c2)c1C | . | . | . | -23
Cc1nc(N2CCCC2)c2ccsc2n1 | -9% | 25% | 14µM* | -28
CN=C1SC(C(=O)Nc2ccccc2Cl)CC(=O)N1c1ccc(OC(F)(F)Cl)cc1 (stereo unspecified) | 0% | 10µM* | 12% | 40
CCOC(=O)c1c(NC(=O)c2cc(=O)c3cc(C)cc(C)c3o2)sc(C)c1C | . | . | . | -1
CCC(=O)N1CCc2cc(Br)cc(S(=O)(=O)N3CCCC(C(=O)Nc4ccc(C(C)C)cc4)C3)c21 (stereo unspecified) | . | . | . | -3
CCOC(=O)c1cccc(NS(=O)(=O)c2ccc(NC(C)=O)cc2)c1 | 12% | . | 2% | -88*
CC(C)[C@@]1(NC(=O)[C@@H]2C[C@@H]3c4cccc5[nH]cc(c45)C[C@H]3N(C)C2)O[C@@]2(O)[C@@H]3CCCN3C(=O)[C@H](Cc3ccccc3)N2C1=O | 1.9µM* | 1.9µM* | 4%[8.37 µM] | 39
CCOC(=O)C1CCC(CN(Cc2cccc(Br)c2)S(=O)(=O)c2ccc(Cl)cc2)CC1 (stereo unspecified) | . | . | . | 3
N#Cc1c(NC(=O)c2ccc(Cn3cc(Br)cn3)o2)sc2c1CCCCC2 | ? | 21% | ? | 15
CCOC(=O)Nc1ccc2c(c1)N(C(=O)CN(CC)CC)c1ccccc1CC2 | ? | ? | -6% | 10
CC(=O)Nc1ccc(C(=O)COC(=O)CCN2C(=O)C3CC=CCC3C2=O)cc1 (stereo unspecified) | 0% | 11% | -1% | 8
CC1(C)Cc2c(sc3c2c(=N)n(Cc2ccco2)c(=O)n3CC(=O)Nc2ccccc2)CO1 | 8% | ? | ? | 5
Cc1cccc(NC(=S)N2CCN(S(=O)(=O)c3cccc(F)c3)CC2)c1 | ? | 13µM* | 6.3µM* | -14
O=C(Nc1cccnc1)c1c(F)cccc1F | . | 20% | -15% | -104*
COC(=O)CCCCC(=O)OC | 61% | 38% | -9% | 0
COc1ccccc1NC(=S)NC1CCCCC1 | 9.3µM* | 9% | ? | 24
COc1ccc(-c2csc3nc(-c4ccc(F)cc4)oc(=O)c23)cc1OC | . | . | . | 7
CC(C)COc1ccc(C(=O)Nc2nnc(S(=O)(=O)N(C)Cc3ccco3)s2)cc1 | . | . | . | 166
CN1C(=O)C(C2(O)C(=O)N(Cc3ccccc3)c3cc([N+](=O)[O-])ccc32)c2ccccc21 (stereo unspecified) | . | . | . | -79*
COc1ccc(CNC(=O)CN2CCN(S(=O)(=O)c3cccs3)CC2)cc1OC | 9% | 9% | -10% | 18
CCOc1ccc(N2C(=O)CC(=O)NC2=O)cc1 | 10µM* | -5% | 13% | 58
O=C(Cc1ccc([N+](=O)[O-])cc1)OCc1ccc([N+](=O)[O-])cc1 | 6% | ? | 16% | 11
CC(=O)N1c2ccc(S(=O)(=O)NCc3ccc(Cl)cc3)cc2CC1C (stereo unspecified) | . | . | . | -38
O=C(CN1C(=O)/C(=C\c2ccc(F)cc2)Oc2ccccc21)N1CCN(c2ccccn2)CC1 | 7.4µM* | 10% | 2% | -3
CN1c2ccccc2C2(C)CCCC3=Cc4cccc([N+](=O)[O-])c4OC312 (stereo unspecified) | ? | ? | 7% | ?
Cc1[nH]c2ccc(F)cc2c1CCN(Cc1cccnc1)C(=S)Nc1cccc(F)c1 | ? | 13µM* | -13% | -33

Screening results as filed in PubChem BioAssay.
